# Laboratory results from PubChem BioAssay (NCI).
# The panel holds about 83,000 compounds, 20% with a hit somewhere; the sample as a whole holds those more often.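 Plates (96-well) were seeded with cells, treated with compound at one concentration, and incubated for 48 hours before percent growth was determined.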 Values without a mark were called inactive. Calls of active or inactive are those of the source. How the source made its calls: active means growth percent below 10; inactive means the rest.
# Columns and labels:
# Experiment in all cases: NCI-60 one-dose screen, 48 h (100 = growth as untreated, 0 = no growth, -100 = all killed)
# Conditions in all cases: 10 µM unless noted
# NCI-H23 lung = system: NCI-H23 lung
# NCI-H226 lung = system: NCI-H226 lung
# NCI-H322M lung = system: NCI-H322M lung
# HOP-62 NSCLC = system: HOP-62 NSCLC
# NCI-H460 lung = system: NCI-H460 lung
# NCI-H522 lung = system: NCI-H522 lung
# A549/ATCC NSCLC = system: A549/ATCC NSCLC
# 786-0 renal = system: 786-0 renal
# COLO 205 colon = system: COLO 205 colon
# DU-145 prostate = system: DU-145 prostate
# MALME-3M melanoma = system: MALME-3M melanoma
# MDA-MB-231 breast = system: MDA-MB-231 breast
# RXF 393 renal = system: RXF 393 renal
# SF-268 CNS = system: SF-268 CNS
# SF-295 CNS = system: SF-295 CNS
# SF-539 CNS = system: SF-539 CNS
# UACC-257 melanoma = system: UACC-257 melanoma
# M14 melanoma = system: M14 melanoma
# HOP-92 NSCLC = system: HOP-92 NSCLC
# K-562 leukemia = system: K-562 leukemia
Compound,growth (NCI-H23 lung),growth (NCI-H226 lung),growth (NCI-H322M lung),growth (HOP-62 NSCLC),growth (NCI-H460 lung),growth (NCI-H522 lung),growth (A549/ATCC NSCLC),growth (786-0 renal),growth (COLO 205 colon),growth (DU-145 prostate),growth (MALME-3M melanoma),growth (MDA-MB-231 breast),growth (RXF 393 renal),growth (SF-268 CNS),growth (SF-295 CNS),growth (SF-539 CNS),growth (UACC-257 melanoma),growth (M14 melanoma),growth (HOP-92 NSCLC),growth (K-562 leukemia)
CC(=O)O[C@@H]1[C@@H](OC(C)=O)[C@H](OC(C)=O)CO[C@H]1Nc1cccc2ccccc12,94.8%,97.2%,94.4%,94.1%,98%,68.3%,102%,107%,99.7%,100%,86.9%,89%,105%,83.1%,94.5%,90.2%,103%,99.6%,–,–
O=C(Nc1ccc(-n2cc(-c3ccncc3)c(-c3ccc(O)c(Cl)c3)n2)cc1)c1ccc(Cl)c(Cl)c1,43.7%,74.6%,71.5%,27.5%,–,26.3%,33.1%,-41.6% (active),64.9%,46.1%,46.8%,-33.8% (active),-83.2% (active),54.5%,-16.3% (active),10.6%,69.5%,-35.7% (active),14.9%,11.7%
C=CCn1c(SCC(=O)Nc2ccc(/C(C)=N\O)cc2)nnc1-c1cc(-c2ccc(OC)cc2)nc2ccccc12,33.7%,41.2%,31.9%,38.5%,–,18.7%,20.1%,32.8%,19.2%,60.6%,66.4%,33.7%,42.2%,51.5%,19.8%,20.2%,44.1%,36.3%,45.9%,19.1%
CSc1ccc(C(=O)C[n+]2cccc(C)c2)cc1,102%,94.3%,102%,107%,–,110%,105%,100%,109%,109%,96.6%,107%,107%,99.4%,98.4%,99.7%,98.2%,103%,105%,102%
C=C1C(=O)O[C@H]2[C@H]1CC/C(COC(=O)c1ccc(Br)cc1)=C\CC[C@@]1(C)O[C@@H]21,32.6%,-55.8% (active),60.5%,25.8%,25.7%,-78.1% (active),16.2%,-61% (active),-67.2% (active),-33.7% (active),-54.1% (active),-56% (active),-86% (active),24.6%,63.7%,-76.3% (active),50.3%,-22.8% (active),–,–
O=[N+]([O-])c1ccc(NS(=O)(=O)c2ccccc2)c2ccccc12,34.3%,59.4%,71.9%,50.6%,–,18.2%,57.1%,51.5%,59.1%,62.4%,18.8%,70.1%,41.6%,42.3%,43%,45.1%,16.3%,41%,1.99% (active),–
CC(C)(C)NC(C1=CC(C)(C)c2ccccc2C1=O)c1ccccc1 (stereo unspecified),9.47% (active),-68.6% (active),-1.08% (active),-13.8% (active),–,-81.5% (active),-9.21% (active),-94% (active),-91.5% (active),-26.2% (active),-43% (active),-1.43% (active),–,-11.3% (active),37.8%,-40.7% (active),-59.3% (active),-41.5% (active),-50.8% (active),-34.8% (active)
CN(C)c1ccc(/C=N/n2c(-c3cc(F)c(Cl)cc3Cl)nn(CN3CCOCC3)c2=S)cc1,101%,97.2%,94.9%,87.1%,121%,74.1%,–,101%,108%,106%,87.6%,99.8%,110%,119%,96.1%,97.1%,91.9%,82.6%,–,82.7%
COc1cc(NS(C)(=O)=O)ccc1Cc1c2ccccc2nc2ccccc12,11.2%,-17.5% (active),75.2%,–,-1.15% (active),43.2%,-11.8% (active),-10.6% (active),29.8%,11%,14.8%,53.2%,-13.4% (active),22.4%,3.77% (active),-28.5% (active),25%,10%,21.2%,18.2%
C#CCn1c(-c2cc(OC)c(OC)cc2Br)nc(-c2ccccc2)c1-c1ccccc1,42.5%,66%,28.6%,–,–,17.4%,31.2%,48.8%,8.73% (active),63.9%,29.3%,45.7%,41.3%,70%,21.6%,62.7%,59.2%,16.1%,41.9%,15.1%
COc1ccc(C(=O)Cn2cnc3c(Nc4cc(C(=O)Nc5ccc(N6CCN(CCO)CC6)cc5)ccc4C)ncnc32)cc1,98.2%,96.9%,101%,–,108%,87.8%,108%,98.5%,104%,105%,116%,110%,113%,98.6%,93.2%,98.2%,104%,95.3%,121%,–
COc1ccc(/C=C/C(=O)c2ccc(NC(=O)CSc3nnc(-c4cc(OC)c(OC)c(OC)c4)o3)cc2)cc1,-17% (active),12.9%,20.2%,–,14.5%,-76.4% (active),7.85% (active),-58.4% (active),-61.1% (active),4.04% (active),-70.7% (active),-80.7% (active),-84.3% (active),-76.7% (active),57.6%,-90.3% (active),40.1%,-60.1% (active),-55.4% (active),-52.2% (active)
C#C[C@H](O)/C=C/CCCCCCC#C[C@H](O)CC[C@@H](O)C#CCCCCCC/C=C/[C@@H](O)C#C,51%,116%,96.3%,–,97.4%,-72.7% (active),91.1%,64.6%,79.8%,95.7%,-32.9% (active),63.1%,104%,85.1%,87.4%,75.9%,101%,93.1%,11.9%,11.7%
COc1ccccc1S(=O)(=O)Nc1ccc2c3c(cc(-c4ccoc4)nc13)C(=O)N2C,81.2%,82.7%,76.2%,–,70.9%,46.3%,66.2%,53.6%,44.7%,86.5%,71.3%,62.8%,85.3%,84.1%,56.9%,63.2%,58.7%,53.1%,45.3%,–
Cc1cccc[n+]1CCC[n+]1ccccc1C,99.8%,98.4%,109%,84.9%,–,88.1%,95.7%,84.2%,91.1%,111%,105%,115%,111%,107%,103%,98.9%,111%,89.4%,–,103%
